The supplement of paper PMC6522484
± gives the standard deviation of the averaged measurements.

Tests used:
DLD1 [1] = experiment: cell viability (CellTiter-Glo) relative to plate median (fraction of plate median); higher = more viable cells; conditions: 5 µM; treatment time 24 h; reporter: 7TFP
Procedure, shortened: (§1)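 On parallel plates, a Tecan F500 reader recorded either firefly luciferase or CellTiterGlo luminescence. The plates held colorectal cancer cells stably transduced with lentiviral TCF/Wnt firefly luciferase reporters (7TFP or TCF4/Wnt), seeded in 384-well format and treated 24 h later with library compounds at a final 5 µM for 24 h. Per-well signals were normalised to the plate median (webcellHTS2, additive, no log transformation), and two independent replicates were averaged.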

HCT116 = experiment: as above; conditions: 5 µM; treatment time 24 h; reporter: TCF4/Wnt
Procedure, shortened: as §1

SW480 [2] = experiment: as above; conditions: 5 µM; treatment time 24 h; reporter: 7TFP
Procedure, shortened: as §1

DLD1 [3] = experiment: TCF/Wnt firefly luciferase reporter signal relative to plate median (fraction of plate median); higher = higher Wnt reporter signal; conditions: 5 µM; treatment time 24 h; reporter: 7TFP
Procedure, shortened: as §1

SW480 [4] = experiment: as above; conditions: 5 µM; treatment time 24 h; reporter: 7TFP
Procedure, shortened: as §1

SMILES	cell viability (DLD1 [1])	cell viability (HCT116)	cell viability (SW480 [2])	TCF/Wnt firefly luciferase reporter signal (DLD1 [3])	TCF/Wnt firefly luciferase reporter signal (SW480 [4])
C[C@@H]([C@H]1OC(C)(C)[C@@H](O)[C@H]1O)[C@@H]1CC[C@]2(C)C3=CC[C@H]4C(C)(C)C(=O)CC[C@]4(C)[C@H]3CC[C@@]12C	1.1 ± 0.19	0.998 ± 0.1	1.07 ± 0.042	1.01 ± 0.084	0.884 ± 0.065
CCn1cc(C(=O)O)c(=O)c2cc(F)c(N3CCNC(C)C3)c(F)c21 (stereo not given)	0.971 ± 0.056	1.05 ± 0.057	0.98 ± 0.012	1.13 ± 0.057	0.997 ± 0.061
COc1cc(O)c2c(c1)C(=O)c1cc(C)cc(O)c1C2=O	0.973 ± 0.017	0.979 ± 0.016	1.01 ± 0.12	0.949 ± 0.015	1.09 ± 0.057
CNCC[C@H](Oc1cccc2ccccc12)c1cccs1	1.03 ± 0.067	1.06 ± 0.021	1.05 ± 0.028	0.87 ± 0.023	0.97 ± 0.021
O=C(O)CCC(=O)c1ccc(-c2ccccc2)cc1	1.04 ± 0.073	0.947 ± 0.12	0.962 ± 0.018	1 ± 0.095	1.04
CC(C)(C)NC[C@H](O)COc1nsnc1N1CCOCC1	0.966 ± 0.045	0.992 ± 0.17	0.9705 ± 0.0092	0.971 ± 0.084	1.04 ± 0.042
CCCC1O[C@@H]2C[C@H]3[C@@H]4CCC5=CC(=O)C=C[C@]5(C)[C@H]4[C@@H](O)C[C@]3(C)[C@]2(C(=O)CO)O1 (stereo not given in full)	1.03 ± 0.014	0.938 ± 0.1	0.912 ± 0.015	1.09 ± 0.071	0.81 ± 0.04
Cc1cc(=O)n(-c2ccccc2)n1C	1.03 ± 0.081	0.94 ± 0.026	1.01 ± 0.034	1.11 ± 0.2	1.075 ± 0.0071
CC(N)C(=O)OC(C)(C)Cc1ccc(Cl)cc1 (stereo not given)	1.11 ± 0.042	1.15 ± 0.064	1.02 ± 0.036	0.945 ± 0.013	0.879 ± 0.1
O=C1NCCN(C(=O)[C@H](Cc2ccccc2)NC(=O)[C@@H]2CCCN2)C1=O [Prolyl-phenylalanyl-diketopiperazine]	1.04 ± 0.15	1.02 ± 0.035	1.02 ± 0.021	0.984 ± 0.02	0.918 ± 0.0014
CN1[C@@H](CC(=O)c2ccccc2)CCC[C@H]1C[C@H](O)c1ccccc1	1.1 ± 0.13	0.987 ± 0.061	1.05 ± 0.021	0.998 ± 0.032	1.04 ± 0.098
Nc1cc(N2CCCCC2)nc(N)[n+]1[O-]	1.01 ± 0.047	0.972 ± 0.054	1 ± 0.04	1.04 ± 0.11	0.943 ± 0.062
CCCCC/C=C/CCC(=O)N[C@H]1[C@H](Oc2c3cc4cc2Oc2ccc(cc2Cl)[C@@H](O[C@@H]2O[C@H](CO)[C@@H](O)[C@H](O)[C@H]2NC(C)=O)[C@@H]2NC(=O)[C@H](NC(=O)[C@@H]4NC(=O)[C@H]4NC(=O)C(Cc5ccc(c(Cl)c5)O3)NC(=O)[C@H](N)c3ccc(O)c(c3)Oc3cc(O)cc4c3)c3ccc(O)c(c3)-c3c(OC4O[C@H](CO)[C@@H](O)[C@H](O)[C@@H]4O)cc(O)cc3[C@@H](C(=O)O)NC2=O)O[C@H](CO)[C@@H](O)[C@@H]1O (stereo not given in full) [TEICOPLANIN [A(2-1) shown]]	1.04 ± 0.035	1.01 ± 0.07	1.02 ± 0.083	0.971 ± 0.0071	1 ± 0.04
Oc1c(Cl)cc(Cl)c2cccnc12	0.9925 ± 0.00071	1.02 ± 0.081	0.963 ± 0.033	1.03 ± 0.16	1.07 ± 0.021
